The panel holds about 79,000 compounds, 15% with a hit somewhere; the sample as a whole holds those more often. Values without a mark were called inactive. Rule as the data show it: active = growth inhibition above about 70%; inactive = the rest.

The test in a line: NCI Yeast Anticancer Drug Screen. Data for the mlh1 rad18 strain (AID 175). Conditions: S. cerevisiae mlh1 rad18 strain growth inhibition; at 50.0 µM; stronger effect = higher value. In short, it runs like this: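 Vehicle-treated cultures served as the reference for growth inhibition in a yeast strain carrying DNA damage repair alterations exposed to each compound.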
On to `Nc1nnc2cc(Br)ccc2n1`, for which the growth inhibition was 4.45%.

As for `NNC(=O)C1CC1`, the growth inhibition is -4.55%.

Consider `Cc1cccc(C)c1NC(=O)Nc1cccc(C(F)(F)F)c1`, for which the growth inhibition is -17.8%.

On to `CC1=CC(C)(C)NC(=S)N1c1cccc2c(S(=O)(=O)O)cccc12`, for which the growth inhibition is 6.3%.

As to `CNC(=O)N(C)C(=O)c1ccncc1C(=O)N(C(=O)NC1CCCCC1)C1CCCCC1`, the growth inhibition was 1.65%.

Turning to `C[N+](C)(C)/N=C1\CC2CCC1C2` (stereo not given), the growth inhibition is 23.1%.

For `O=C(O)CCC(=O)Nc1cc(C(F)(F)F)ccc1Cl`, the growth inhibition is 7.5%.

In the case of `COc1cc(/C=C(\OC(C)=O)c2ccc3c(c2)OCO3)cc(OC)c1OC`, the growth inhibition was -19.1%.

`Cc1ccnc2ccccc12`: the growth inhibition is -11.4%.

Turning to `CCOc1ccc2nc(NC(=O)C(=O)C(C#N)CC(C)(C)C=O)sc2c1` (stereo not given), the growth inhibition is -28.1%.

For the compound `COc1ccc(OC)c2cc3c(cc12)C(=O)C(C)=C(C)C3=O`, the growth inhibition was 7.7%.

Consider `CCCCCCCCCCCCCCCC(=O)OCC1OC(n2ccc(N)nc2=O)C(O)C1O` (stereo not given), for which the growth inhibition is -2.8%.

Consider `CC(=O)OC1CCC2(C)C3=CCC4(C)C(C(C)=O)=CCC4C3CCC2C1` (stereo not given), for which the growth inhibition was -23.1%.

For the compound `CCCCC[N+](CCCCC)(CCCCC)CCCCC`, the growth inhibition was -13.5%.

In the case of `COC(=O)c1nc(=S)[nH]c(C(=O)OC)c1C(=O)c1ccccc1O`, the growth inhibition was 30%.

`COC(=O)[C@@H]1CON(Cc2ccccc2)C1CC1(C)OCCO1` (stereo not given in full): the growth inhibition is 8.45%.

In the case of `COc1ccc(C2=C(C#N)C(=C(C#N)C#N)NC(N)=C2C#N)cc1`, the growth inhibition was -17.4%.

Turning to `O=[N+]([O-])C(Cl)C(Cl)C(Cl)=C(Cl)Cl` (stereo not given), the growth inhibition is 52.2%.

`CCOC(=O)C(C#N)(Cc1c(-c2ccccc2)[nH]c2ccccc12)NC(C)=O` (stereo not given): the growth inhibition was 6.15%.

In the case of `Cc1cc2c(C(C)C)c(O)c(O)c(C=Nc3cccc(O)c3)c2c(O)c1-c1c(C)cc2c(C(C)C)c(O)c(O)c(C=Nc3cccc(O)c3)c2c1O`, the growth inhibition is 58.3%.

As to `c1ccc2sc(-c3nc4ccccc4s3)nc2c1`, the growth inhibition was 12.4%.

With `Clc1ccc(-c2nnc(-c3ccccc3)o2)cc1Cl`, the growth inhibition is -6.5%.

`COc1cccc(NC(=O)CC(=O)Nc2cccc(OC)c2)c1`: the growth inhibition was -18.7%.

As for `Cc1ccccc1C(=O)c1ccc2ccccc2c1`, the growth inhibition is 25.4%.

As for `Cc1ccc2ccccc2[n+]1CC(=O)c1ccc2c(c1)OCO2`, the growth inhibition was 10.7%.

(Values after PubChem BioAssay (NCI).)
